# Assay results: PubChem BioAssay (NCI)
# The panel holds about 83,000 compounds, 20% with a hit somewhere; the sample as a whole holds those more often.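 Plates (96-well) were seeded with cells, treated with compound at one concentration, and incubated for 48 hours before percent growth was determined.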 A number with no mark means an inactive call. Calls of active or inactive are those of the source. How the source made its calls: active means growth percent below 10; inactive means the rest.
# Key:
# Experiment in all cases: NCI-60 one-dose screen, 48 h (100 = growth as untreated, 0 = no growth, -100 = all killed)
# Conditions in all cases: 10 µM unless noted
# RPMI-8226 leukemia = tested on: RPMI-8226 leukemia
# OVCAR-8 ovarian = tested on: OVCAR-8 ovarian
# OVCAR-5 ovarian = tested on: OVCAR-5 ovarian
# OVCAR-4 ovarian = tested on: OVCAR-4 ovarian
# SK-OV-3 ovarian = tested on: SK-OV-3 ovarian
# IGROV1 ovarian = tested on: IGROV1 ovarian
# OVCAR-3 ovarian = tested on: OVCAR-3 ovarian
# HS 578T breast = tested on: HS 578T breast
# NCI/ADR-RES ovarian = tested on: NCI/ADR-RES ovarian
# T-47D breast = tested on: T-47D breast
SMILES,growth (RPMI-8226 leukemia),growth (OVCAR-8 ovarian),growth (OVCAR-5 ovarian),growth (OVCAR-4 ovarian),growth (SK-OV-3 ovarian),growth (IGROV1 ovarian),growth (OVCAR-3 ovarian),growth (HS 578T breast),growth (NCI/ADR-RES ovarian),growth (T-47D breast)
C[C@]12CC[C@@H]3c4ccc(O)cc4CC[C@H]3[C@@H]1CC[C@@H]2NS(=O)(=O)c1cccc(Br)c1,44.4%,67%,97.7%,53.9%,90.7%,53.1%,58.8%,73.8%,56.2%,37.4%
CC(C)c1nc(N(C)S(C)(=O)=O)nc(-c2ccc(F)cc2)c1/C=C/[C@@H](O)C[C@@H](O)CC(=O)O,113%,90.5%,108%,100%,104%,105%,99.4%,110%,104%,99.4%
COc1ccc2c(c1)nc(N)c1c3ccccc3cn21,80.3%,87.8%,113%,95.6%,85.6%,73.1%,79.3%,–,69.1%,70.7%
COc1ccc(-c2c3c(nn2-c2ccc(N)cc2)CCc2cnoc2-3)cc1OC,60%,65%,94.1%,102%,124%,97.6%,83.1%,–,77.6%,97%
COc1ccc(C2=NN(C(=O)c3cc(OC)c(OC)c(OC)c3)C(c3ccc(C#N)cc3)C2)cc1OC (stereo not drawn),60.8%,32.8%,58.8%,62.1%,19.8%,13.4%,–,-18.3% (active),2.92% (active),37.1%
Cn1cc(-c2csc(-c3cn(C)c4ncccc34)n2)c2cccnc21,87.5%,93.7%,90.2%,100%,123%,111%,112%,–,91.1%,101%
COc1cc(/C=C/c2nnc(-c3cc(-c4ccccc4)n[nH]3)o2)cc(OC)c1OC,83%,80.8%,101%,100%,88.7%,110%,107%,99.7%,86.7%,73.2%
OCCOc1c(Cl)cc(Cl)cc1Cl,119%,104%,92.6%,98.1%,106%,115%,118%,98.4%,102%,109%
NC(=O)c1ncn([C@@H]2O[C@H](CO)[C@@H](O)[C@H]2O)n1,87.2%,72.7%,102%,92.2%,96.8%,98.9%,103%,113%,88%,89%
CCCCN(CCCC)CCCOC(=O)c1ccc(N)cc1,68%,73%,97%,84.2%,83.3%,75.8%,102%,82.2%,94.2%,88%
C=C(C)[C@H]1CC/C(C)=C/CC[C@]2(C)O[C@H]2CC/C(COC(C)=O)=C\C1=O,-80.2% (active),107%,98.7%,123%,111%,74.4%,–,119%,102%,95.1%
COc1ccc(-n2nc3c(c2-c2ccc(OC)c(OC)c2)-c2oncc2CC3)cc1,56.7%,84.7%,99.5%,86.1%,106%,99.1%,76.4%,–,80.6%,71%
O=C1c2nsnc2C(=O)c2c(F)c(F)c(F)c(F)c21,-1.71% (active),-38.6% (active),-73.8% (active),-99.5% (active),32.4%,-22.9% (active),-90.1% (active),–,-17.1% (active),-38.9% (active)
Cn1cc(-c2nc(-c3c[nH]c4ncccc34)cs2)c2cccnc21,67.1%,82.9%,83.6%,70.4%,62%,61.5%,82.6%,–,44.7%,51.4%
Cc1nc2c(O)cccc2cc1CO,113%,120%,92.7%,100%,110%,120%,112%,130%,96.1%,99.4%
COc1ccc2c(c1)nc(N)c1c3cc(OC)c(OC)cc3cn21,42.8%,40.9%,62.5%,69.8%,43.9%,65.4%,37.6%,–,33.9%,64%
O=C(CSc1nnc(Nc2ccccc2)s1)NCCc1ccc(F)cc1,145%,117%,92.9%,102%,113%,-2.38% (active),113%,119%,99.3%,94.8%
C/C(=N\N1CC(=O)NC1=O)c1ccc([N+](=O)[O-])o1,71%,98.2%,111%,105%,109%,99.6%,102%,108%,93.7%,102%
Cn1cc(-c2nc(-c3c[nH]c4ncc(F)cc34)cs2)c2cccnc21,100%,105%,93.4%,82.2%,109%,108%,117%,–,100%,59.9%
Cn1cc(-c2csc(-c3cn(C)c4ncccc34)n2)c2cc(Br)cnc21,79.3%,94.3%,88.1%,92.1%,105%,110%,119%,–,79.2%,77%
COc1ccc(Nc2ccnc(NCCCNc3ccnc4cc(Cl)ccc34)n2)cc1,-60.5% (active),5.52% (active),-19.9% (active),11.8%,-5.22% (active),21.7%,-84.5% (active),-52.2% (active),35.4%,-51.8% (active)
C/C(=C\CCc1ccsc1)CC/C=C(\C)CCCN1CCC(CO)CC1,-31.1% (active),62.8%,63.9%,40.8%,55.5%,56.1%,–,28.3%,51%,27.1%
N=C(N)/N=C(\CCc1nc2ccccc2[nH]1)c1nc2ccccc2[nH]1,105%,105%,90%,107%,108%,114%,–,99.4%,93.4%,99.7%
O=C(Oc1ccc[nH]c1=O)c1cccc(Cl)c1,108%,113%,97.5%,54.6%,103%,–,102%,154%,99.1%,99.2%
C=C1CC[C@@H]2[C@](C)(COC(C)=O)[C@H](OC(C)=O)CC[C@@]2(C)[C@@H]1CC(Nc1ccc(S(=O)(=O)Nc2cc(C)on2)cc1)C1=CCOC1=O (stereo partly drawn),-15.2% (active),16.1%,52.2%,68.2%,109%,–,7.95% (active),89.5%,31.6%,63.6%
COc1ccc(CCN2CCCN3C2=Nc2ccccc2S3(=O)=O)cc1,29.9%,36.2%,43.4%,54.1%,48.6%,50.8%,–,39.5%,15.8%,44.7%
CC12CCCCC1C(C(N)=O)C(=O)O2 (stereo not drawn),106%,102%,112%,101%,107%,119%,–,110%,102%,114%
